Experimental data reported in PubChem BioAssay AID488969 (Vanderbilt High Throughput Screening Facility, 2010).
The full ranking holds about 110,000 compounds; the median of “z-score” is about -0.1, and the highest 2% start at about 2. What follows is part of a selection rich in the highest values, with near analogues and random picks from the rest. The source made the active and inactive calls.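 Rule for the calls: active = z-score in the third read window above 3 or below -3; inactive = the rest.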

molecular target: Metabotropic glutamate receptor 8 (Rattus norvegicus) (UniProt P70579); test: mGluR8 Gi/Go-coupled signaling modulation – cell-based, rat, thallium flux, HTS, primary screen (AID 488969); settings: HEK293 rat mGluR8, GIRK (G protein-gated inwardly rectifying potassium channel) thallium flux, FluoZin2; at 10 µM; stronger effect = higher value; submaximal glutamate (EC20) added with thallium
Sequence (P70579 whole entry, looked up): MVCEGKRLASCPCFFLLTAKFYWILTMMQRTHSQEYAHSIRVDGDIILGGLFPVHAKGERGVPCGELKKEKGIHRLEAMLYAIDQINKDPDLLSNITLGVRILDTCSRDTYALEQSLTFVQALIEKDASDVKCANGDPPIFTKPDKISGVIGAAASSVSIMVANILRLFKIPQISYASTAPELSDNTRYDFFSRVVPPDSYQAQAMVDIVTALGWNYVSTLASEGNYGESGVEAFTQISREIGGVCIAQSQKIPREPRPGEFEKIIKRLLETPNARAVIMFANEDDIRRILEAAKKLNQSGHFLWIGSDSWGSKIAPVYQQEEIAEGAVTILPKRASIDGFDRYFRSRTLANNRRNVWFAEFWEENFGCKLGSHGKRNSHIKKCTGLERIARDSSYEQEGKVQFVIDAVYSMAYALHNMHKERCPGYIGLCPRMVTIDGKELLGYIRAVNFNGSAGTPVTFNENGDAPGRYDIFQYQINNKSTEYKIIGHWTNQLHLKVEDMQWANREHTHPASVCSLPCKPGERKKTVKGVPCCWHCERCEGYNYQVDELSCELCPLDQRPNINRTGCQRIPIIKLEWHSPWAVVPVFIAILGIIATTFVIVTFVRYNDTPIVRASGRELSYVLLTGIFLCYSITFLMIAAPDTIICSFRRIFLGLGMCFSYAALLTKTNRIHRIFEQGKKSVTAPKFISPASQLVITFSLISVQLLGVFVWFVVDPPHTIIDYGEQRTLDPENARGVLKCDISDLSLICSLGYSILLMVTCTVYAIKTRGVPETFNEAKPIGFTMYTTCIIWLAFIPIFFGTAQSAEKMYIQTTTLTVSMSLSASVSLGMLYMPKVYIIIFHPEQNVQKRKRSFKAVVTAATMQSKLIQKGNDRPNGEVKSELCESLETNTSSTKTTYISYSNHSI

Compound	z-score
Cc1cccc(OCCn2c(S(=O)(=O)O)nc3ccccc32)c1	0.0442
CCOC(=O)c1c(NC(=O)c2cccs2)sc(CC)c1-c1cccs1	-0.275
CCCc1nc(SCC(=O)N2CCN(c3ccccc3)CC2)c2c(=O)n(C)c(=O)n(C)c2n1	2.39
CC(=O)c1c(N2CCCC2)[nH]c(-c2ccccc2)nc1=S	14.8 (active)
Cc1ccc2c(Cl)cc(Cl)c(OCC(=O)NC(=O)NCc3ccco3)c2n1	-0.127
Cc1ccccc1NCc1ccc(O)c2ncccc12	0.65
COc1ccc(NC(=O)CSc2nnc(Cn3cnc4ccccc43)n2C)cc1	0.66
c1ccc(COc2ccc(OCCCN3CCCC3)cc2)cc1	0.306
O=C(NNC(=O)c1sccc1-n1cccc1)c1ccccc1	0.869
CC1=NN(c2ccccc2)C(=O)C1C(=O)c1ccc(Cl)cc1 (stereo not drawn)	2.14
CCCCNC(=S)NNC(=O)c1ccco1	-0.0425
O=C(CCCn1c(=S)[nH]c2ccccc2c1=O)N1CCCCC1	1.44
CCOc1cc(C2NN=C(c3ccccc3)S2)ccc1OCc1ccccc1Cl (stereo not drawn)	0.78
COc1cc(C)c(NC(=S)Nc2ccc(Cl)c(Cl)c2)cc1OC	0.396
O=C(CSc1nnc(Nc2ccccc2)s1)NN1C(=O)NC2(CCCCC2)C1=O	2.14
Cc1cccc(C)c1NC(=S)NC(=O)CCc1ccccc1	1.73
CCOC(=O)c1cnc(-c2ccccc2)nc1Oc1ccccc1	-0.19
Cc1ccc2c(c1)C1CCCC3C1N2CC(=O)N3Cc1ccccc1 (stereo not drawn)	-0.338
COc1ccccc1NC(=O)c1cc(Cl)ccc1NC(=O)c1ccco1	0.52
Cc1ccc(S(=O)(=O)Cc2ccc(C(=O)NCc3ccc4c(c3)OCO4)o2)cc1	-0.326
C/C(=N\OC(=O)c1ccc(Cl)cc1)c1nccs1	-0.0963
Cn1nnc(NC(=O)CSc2nnnn2-c2ccc(F)cc2)n1	0.0243
Cc1ccc(C)c(-n2ccnc2SCC(=O)O)c1	-0.0351

Compound	z-score
Cc1ccc(CNC(=O)C(=O)NCCC2=CCCCC2)cc1	-0.102
CCOc1c(Cl)cc(Cl)cc1CNCCNCCO	0.738
Cc1nn(-c2ccc3nnc(Br)n3n2)c(C)c1Br	-0.48
CCCC(=O)NC(=S)Nc1ccccc1N1CCOCC1	-0.0717
CC1CCCN(c2ccc(C(=O)OCC(=O)N3c4ccccc4Sc4ccccc43)cc2[N+](=O)[O-])C1 (stereo not drawn)	-0.269
O=C(Nc1ccccc1)c1cccnc1N1CCCC1	0.569
Cc1cccc(N=c2oc3cc(O)ccc3cc2C(N)=O)c1	0.0144
CC1CCCN(C(=O)CCCn2c(=S)[nH]c3ccccc3c2=O)C1 (stereo not drawn)	4.5 (active)
COc1cccc(NC(=O)c2ocnc2C)c1	-0.0866
C/C(=N\NC(=O)c1ccccc1)c1nc2ccccc2n1C	3.71 (active)
O=C(C1CCCCN1S(=O)(=O)c1ccc(F)cc1)N1CCN(c2ccccc2F)CC1 (stereo not drawn)	-0.386
O=C1c2ccccc2C(=O)N1CNc1ccccc1	0.141
COCCn1c(SCC(=O)Nc2ccc(N3CCOCC3)cc2)nc2ccccc21	-0.228
Cc1ccc(C(=O)N/N=C(/CC(=O)c2cccs2)C(F)(F)F)cc1	7.05 (active)
COc1ccc2nc(NC(=O)CN(c3ccc(C)cc3)S(=O)(=O)c3c(C)nn(C)c3C)sc2c1	0.03
CC(=O)Nc1ccc(NC(=O)CSCc2cnn(-c3ccccc3)c2-n2cccc2)cc1	-0.225
COC(=O)c1sccc1NC(=O)c1c(C)cc(=O)oc1C	-0.28
CCCCNC(=S)N/N=C/c1ccc(C)s1	1.81
COCC(=O)Nc1nnc(COc2ccc(Cl)cc2)s1	0.279
O=C(/C=C/c1ccccc1)C1C(=O)c2ccccc2C1=O	4.21 (active)
COc1ccc(NC(=O)c2ccc3snnc3c2)cc1	-0.112
CCCCCCc1cc2cc(C(=O)NCc3ccccc3)c(=N)oc2cc1O	0.891
COC(=O)c1sccc1NC(=O)CSc1cccc(Cl)c1Cl	-0.0544

Compound	z-score
CC1(C)CN2C(=S)N(c3ccccc3)C(c3ccccc3)N2C1 (stereo not drawn)	-0.619
N#Cc1ccc(C(=O)Nc2cc(S(=O)(=O)Nc3ccc(Cl)cc3)ccc2N2CCCCC2)cc1	-0.309
COCCNC(=O)c1onc(CSc2ccc(C)c(C)c2)c1C(=O)O	-0.0285
CCn1c(SCC(=O)Nc2nc(-c3ccccc3)cs2)nnc1-c1ccccc1O	-0.347
NC(N)=N/N=C/c1ccc(OCc2ccccc2)cc1	0.177
COCCn1c(C)cc(C2=NNC(=Nc3ccccc3)SC2)c1C	-0.413
S=C1Nc2ccccc2Sc2ccc(Cl)cc21	4.1 (active)
COc1cc(OC)nc(NC(=O)CSc2nc3ccccc3o2)n1	-0.294
CC(C(=O)NCCN1C(=O)S/C(=C\c2cccs2)C1=O)N1C(=O)c2ccccc2C1=O (stereo not drawn)	-0.139
O=C(NCCCN1CCC(Cc2ccccc2)CC1)C1CC(=O)N(C2CCCCCC2)C1 (stereo not drawn)	1.25
CN1CCc2nc(SCc3ccc(Cl)cc3)c(C#N)c(-c3cccs3)c2C1	0.101
O=C(Nc1cccc(F)c1)C1CCN(C(=O)c2ccccc2Cl)CC1	-0.486
CN1C(=O)C(O)(C2OC(C)(C)CCC2=O)c2ccccc21 (stereo not drawn)	-0.0799
COc1ccccc1NC(=O)c1cccc(NC(=O)c2ccco2)c1	-0.669
Cc1ccc(C2CC(c3cccs3)n3nc(N)nc3N2)cc1 (stereo not drawn)	0.263
Cn1cccc1Cc1nnc(SCC(=O)Nc2ccc(F)cc2)n1-c1ccc(F)cc1	-0.84
CCCn1c(O)c(CN2CCCCC2)c(C)c(C#N)c1=O	-0.183
O=C(Nc1ccccc1)C(=O)Nc1ccccn1	-0.125
CCN=c1scc(C)n1/N=C/c1ccc(O)c(O)c1O	-0.528
C/C(CC(=O)Nc1ccccc1-c1ccccc1)=N\NC(=O)COc1ccc(C)cc1Br	0.458
CC1CC(C)CN(Cc2nc(N)nc(Nc3ccc4ccccc4c3)n2)C1 (stereo not drawn)	3.66 (active)
CCOC(=O)c1c(C)[nH]c(C)c1C(=O)COC(=O)/C=C/c1ccc(OC(F)F)cc1	-0.244
O=C(NCC1CCCO1)c1cccc(Br)c1 (stereo not drawn)	0.348

Compound	z-score
CCn1c(SCC(=O)Nc2ccc(C)cc2)nc2nc3c(cc2c1=O)CCCC3	0.307
COc1ccc(/C=C2\NC(=S)N(CC3CCCO3)C2=O)c(OC)c1 (stereo not drawn)	0.39
Cc1nccn1CC(O)COc1ccccc1 (stereo not drawn)	-0.0583
COC(=O)c1ccccc1NC(=S)NC(=O)COc1ccc(C)cc1	2.28
CC(C)CCNc1nc2c(cc1C#N)COC(C)(C)C2	-0.377
Cc1cc(C)c2[nH]c(=S)cc(C)c2c1	5.14 (active)
CCOc1ccc(-c2nc(-c3ccc(OC)cc3)no2)cc1OCC	2.87
O=C(Nc1ccc(Cl)cc1)C1=Cc2cc(Cl)ccc2OC1	-0.109
Fc1ccc(/C=N/n2c(-c3cccs3)n[nH]c2=S)cc1	4.92 (active)
COc1ccc(C(=O)C2CCN(C(=O)c3ccc(C)cc3)CC2)cc1	-0.285
CCN1CCCC1CNC(=O)CSCc1nc(-c2ccccc2C)oc1C (stereo not drawn)	4.01 (active)
CC(=O)C1=C(C)NC(SCC(=O)c2ccccc2)=C(C#N)C1c1ccco1 (stereo not drawn)	-1.16
O=C(Nc1ccc2oc(-c3ccncc3)nc2c1)c1c(F)c(F)c(F)c(F)c1F	3.39 (active)
O=C(Nc1ccccc1N1CCN(c2ccc(F)cc2)CC1)C12CC3CC(CC(C3)C1)C2	-1.97
COC(=O)CSc1nc2nc(C)cc(C)n2n1	-0.251
CC(C)c1ccc(OCC(=O)N(Cc2ccccc2)c2ccccn2)cc1	-0.499
Cc1ccc(C)c(S(=O)(=O)N2C(=S)NC(=O)C2C(C)C)c1 (stereo not drawn)	0.0469
CC(=O)N(/N=C1\Sc2ccccc2C1=O)c1ccc(C)cc1C	-0.638
O=C(NC(=S)Nc1ccc(Cl)cn1)c1cccs1	10.3 (active)
O=C1C(=O)N(CNc2cccnc2)c2ccccc21	-0.21
COc1cccc(-c2ccc(=O)n(CC(=O)Nc3cc4c(cc3NC(C)=O)OCCO4)n2)c1	2.05
Cc1cccc(NC(=S)NC(=O)c2cccs2)n1	5.04 (active)
S=c1[nH]nc(-c2ccc3ccccc3n2)n1-c1ccc2ncccc2c1	-0.148

Compound	z-score
Cc1occc1C(=O)N=Nc1c(O)[nH]c2ccc(Br)cc12	-0.135
COC(=O)c1ccc(NC(=S)NC(=O)c2c(Cl)cnn2C)cc1	10.1 (active)
O=C(COc1ccccc1)NC(=S)Nc1ccc2c3c(cccc13)CC2	4.29 (active)
Cc1cc2nc3c(nc2cc1C)C1(C(=O)N(C)C)CCC3(C)C1(C)C (stereo not drawn)	-0.192
O=C(NC(=S)Nc1ccc(N2CCOCC2)c(Cl)c1)C(c1ccccc1)c1ccccc1	0.604
O=C(O)c1ccc(NS(=O)(=O)c2cc(Cl)ccc2Cl)cc1	-0.151
CCN(CC)CCN(Cc1cc2cc(C)ccc2[nH]c1=O)C(=S)NCc1ccco1	0.381
Cc1cccc(-n2c(C)cc(/C=N/O)c2C)c1	-0.205
Cc1c(N2C(=O)CS/C2=N\N=C\c2ccc(Br)cc2)c(=O)n(-c2ccccc2)n1C	-0.286
O=c1c2c(nc3c(-c4ccccc4)c[nH]n13)CCC2	-0.819
CC(=O)c1cccc(NC(=S)NC(=O)c2ccc(Cl)cc2)c1	-0.258
CCOC(=O)C1=C(Nc2ccccc2)CC(C)(O)C(C(=O)OCC)C1c1ccc(Cl)cc1 (stereo not drawn)	-0.445
c1nnnn1C12CC3CC(CC(C3)C1)C2	0.487
O=C(c1cc(-c2ccccc2)on1)N1CCCC1	3.32 (active)
Cc1ccccc1Cn1c(CN2CCc3ccccc3C2)nc2c1c(=O)n(C)c(=O)n2C	-0.399
Cc1cc(C)nc(-n2nc(C)c(Oc3ccccc3O)c2C)n1	-0.176
COc1ccc(-c2nc3ccccn3c2NCc2ccc3c(c2)OCO3)cc1	-1.02
COc1ccc(NC(=O)/C=C/C(=O)O)cc1Cl	0.0641
COc1ccc(-n2c(C)cc(C(=O)CN3C(=O)c4ccccc4C3=O)c2C)cc1	0.595
Cc1ccc(CSc2nc3ccncc3[nH]2)cc1	2.46
CN(C)[C@@H]1CCC[C@H]1OC(=O)C(c1ccccc1)c1ccccc1	-1.41
